# According to PubChem BioAssay AID1159580 (chemical genetic matrix, 2015):
# Values joined by “and” are separate entries in the source; they are usually repeats but may differ in a detail not shown here. Equal entries are not always repeated. Screen size: about 5,500 compounds; about 2,000 (36%) were called active. About 18% were inconclusive and are not listed. Some of the results follow. Values without a mark were called inactive. Cut-off read from the data, not from the text of the source: active = normalized growth mostly below about 0.91 (no sharp cut-off); inconclusive = no clear call, values can overlap the other calls; inactive = mostly above about 0.92.
# Assay: chemical genetic growth profiling, strain panel (AID 1159580);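 note: tested at 20 µM; growth read once vehicle control cultures reached saturation at 30 °C; 1 = growth at the plate median or of vehicle wells; lower values mean less growth of the strain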
# Conditions: S. cerevisiae deletion strains, growth OD
smiles,measurement,setting,value
COc1c2occc2c(OC)c2c(=O)cc(C)oc12,normalized growth,"locus YAL021C, strain ccr4, active compounds read low",0.992
same,normalized growth,"locus YAL026C, strain drs2, active compounds read low",0.985
same,normalized growth,"locus YAL030W, strain snc1, active compounds read low",0.992
same,normalized growth,"locus YBL061C, strain skt5, active compounds read low",0.992
same,normalized growth,"locus YBR009C, strain hhf1, active compounds read low",0.963
same,normalized growth,"locus YBR021W, strain FUR4, active compounds read low",0.958
same,normalized growth,"locus YBR023C, strain chs3, active compounds read low",0.97
same,normalized growth,"locus YBR171W, strain sec66, active compounds read low",0.987
same,normalized growth,"locus YBR229C, strain ROT2, active compounds read low",1.01
same,normalized growth,"locus YBR231C, strain swc5, active compounds read low",0.944
same,normalized growth,"locus YBR279W, strain paf1, active compounds read low",0.978
same,normalized growth,"locus YCL011C, strain gbp2, active compounds read low",0.967
same,normalized growth,"locus YCL016C, strain dcc1, active compounds read low",0.986
same,normalized growth,"locus YCL029C, strain bik1, active compounds read low",0.998
same,normalized growth,"locus YCL061C, strain MRC1, active compounds read low",0.995
same,normalized growth,"locus YCL069W, strain vba3, active compounds read low",0.977
same,normalized growth,"locus YCR088W, strain abp1, active compounds read low",0.991
same,normalized growth,"locus YDL005C, strain med2, active compounds read low",0.989
same,normalized growth,"locus YDL035C, strain GPR1, active compounds read low",1.05
same,normalized growth,"locus YDL040C, strain nat1, active compounds read low",0.992
same,normalized growth,"locus YDL074C, strain BRE1, active compounds read low",1.06
same,normalized growth,"locus YDL101C, strain DUN1, active compounds read low",1.02
same,normalized growth,"locus YDL134C, strain PPH21, active compounds read low",1.05
same,normalized growth,"locus YDL185W, strain tfp1, active compounds read low",1.01
same,normalized growth,"locus YDL192W, strain arf1, active compounds read low",1.01
same,normalized growth,"locus YDR001C, strain nth1, active compounds read low",0.991
same,normalized growth,"locus YDR069C, strain doa4, active compounds read low",0.985
same,normalized growth,"locus YDR101C, strain arx1, active compounds read low",0.988
same,normalized growth,"locus YDR137W, strain rgp1, active compounds read low",1.01
same,normalized growth,"locus YDR159W, strain sac3, active compounds read low",0.97
same,normalized growth,"locus YDR162C, strain NBP2, active compounds read low",1.02
same,normalized growth,"locus YDR195W, strain ref2",1.14
same,normalized growth,"locus YDR297W, strain sur2, active compounds read low",0.979
same,normalized growth,"locus YDR318W, strain mcm21, active compounds read low",1.01
same,normalized growth,"locus YDR334W, strain swr1, active compounds read low",0.994
same,normalized growth,"locus YDR335W, strain msn5, active compounds read low",0.987
same,normalized growth,"locus YDR388W, active compounds read low",1
same,normalized growth,"locus YDR392W, strain spt3, active compounds read low",0.734 (active)
same,normalized growth,"locus YDR502C, strain sam2, active compounds read low",1.01
same,normalized growth,"locus YEL003W, strain gim4, active compounds read low",0.938
same,normalized growth,"locus YEL037C, strain rad23, active compounds read low",0.99
same,normalized growth,"locus YEL061C, strain CIN8 (second series), active compounds read low",0.981
same,normalized growth,"locus YER015W, strain faa2, active compounds read low",0.977
same,normalized growth,"locus YER016W, strain bim1, active compounds read low",0.994
same,normalized growth,"locus YER110C, active compounds read low",1
same,normalized growth,"locus YER111C, strain swi4, active compounds read low",1
same,normalized growth,"locus YER155C, strain BEM2 (second series), active compounds read low",0.881
same,normalized growth,"locus YER155C, strain BEM2, active compounds read low",1
same,normalized growth,"locus YER167W, strain BCK2, active compounds read low",1.01
same,normalized growth,"locus YFR010W, strain ubp6, active compounds read low",0.986
same,normalized growth,"locus YGL078C, strain dbp3, active compounds read low",1.01
same,normalized growth,"locus YGL086W, strain mad1, active compounds read low",1
same,normalized growth,"locus YGL167C, strain pmr1, active compounds read low",0.997
same,normalized growth,"locus YGL173C, strain kem1, active compounds read low",0.977
same,normalized growth,"locus YGL227W, strain vid30, active compounds read low",0.99
same,normalized growth,"locus YGL240W, strain doc1, active compounds read low",0.955
same,normalized growth,"locus YGL248W, strain PDE1, active compounds read low",1.04
same,normalized growth,"locus YGL253W, strain hxk2, active compounds read low",0.958
same,normalized growth,"locus YGR135W, strain pre9, active compounds read low",1
same,normalized growth,"locus YGR252W, strain gcn5, active compounds read low",0.965
same,normalized growth,"locus YHR013C, strain ard1, active compounds read low",0.975
same,normalized growth,"locus YHR027C, strain rpn1, active compounds read low",0.987
same,normalized growth,"locus YHR030C, strain SLT2, active compounds read low",1.02 and 0.987
same,normalized growth,"locus YHR079C, strain IRE1 (second series), active compounds read low",1
same,normalized growth,"locus YHR079C, strain IRE1, active compounds read low",0.996
same,normalized growth,"locus YHR094C, strain hxt1, active compounds read low",1.01
same,normalized growth,"locus YHR129C, strain ARP1, active compounds read low",1.01
same,normalized growth,"locus YHR142W, strain chs7, active compounds read low",0.949
same,normalized growth,"locus YHR200W, strain rpn10, active compounds read low",1.04
same,normalized growth,"locus YIL066C, strain RNR3, active compounds read low",1.02
same,normalized growth,"locus YIL073C, strain SPO22, active compounds read low",1.13
same,normalized growth,"locus YIL125W, strain kgd1, active compounds read low",1.02
same,normalized growth,"locus YIR030C, strain dcg1, active compounds read low",1.01
same,normalized growth,"locus YJL092W, strain hpr5, active compounds read low",0.996
same,normalized growth,"locus YJL095W, strain BCK1 (second series), active compounds read low",0.993
same,normalized growth,"locus YJL095W, strain BCK1, active compounds read low",1.03 and 1
same,normalized growth,"locus YJL115W, strain asf1, active compounds read low",0.996
same,normalized growth,"locus YJL129C, strain trk1, active compounds read low",1.01
same,normalized growth,"locus YJL134W, strain LCB3, active compounds read low",1.01
same,normalized growth,"locus YJL154C, strain vps35, active compounds read low",0.995
same,normalized growth,"locus YJL164C, strain tpk1, active compounds read low",0.965
same,normalized growth,"locus YJL166W, strain qcr8, active compounds read low",0.945
same,normalized growth,"locus YJL168C, strain set2, active compounds read low",1.01
same,normalized growth,"locus YJL187C, strain SWE1 (second series), active compounds read low",1.02
same,normalized growth,"locus YJL187C, strain SWE1, active compounds read low",0.99
same,normalized growth,"locus YJR043C, strain POL32, active compounds read low",1.03
same,normalized growth,"locus YJR066W, strain TOR1, active compounds read low",0.931
same,normalized growth,"locus YJR075W, strain HOC1, active compounds read low",1.03
same,normalized growth,"locus YKL009W, strain mrt4, active compounds read low",0.991
same,normalized growth,"locus YKL068W, active compounds read low",1.01
same,normalized growth,"locus YKL085W, strain MDH1 (second series), active compounds read low",1.01
same,normalized growth,"locus YKL085W, strain MDH1, active compounds read low",1.01
same,normalized growth,"locus YKL160W, strain elf1, active compounds read low",0.963
same,normalized growth,"locus YKR001C, strain vps1, active compounds read low",1.02
same,normalized growth,"locus YKR026C, strain gcn3, active compounds read low",0.995
same,normalized growth,"locus YKR091W, strain srl3, active compounds read low",0.998
same,normalized growth,"locus YLL001W, strain dnm1, active compounds read low",0.949
same,normalized growth,"locus YLL026W, active compounds read low",0.999
same,normalized growth,"locus YLL041C, strain sdh2, active compounds read low",0.998
same,normalized growth,"locus YLR027C, strain aat2, active compounds read low",0.99
same,normalized growth,"locus YLR039C, strain RIC1, active compounds read low",1.18
same,normalized growth,"locus YLR058C, strain SHM2, active compounds read low",1.01
same,normalized growth,"locus YLR102C, strain apc9, active compounds read low",1.01
same,normalized growth,"locus YLR113W, strain HOG1, active compounds read low",1.07
same,normalized growth,"locus YLR221C, strain rsa3, active compounds read low",0.963
same,normalized growth,"locus YLR258W, strain gsy2, active compounds read low",0.943
same,normalized growth,"locus YLR262C, strain YPT6 (second series), active compounds read low",0.985
same,normalized growth,"locus YLR268W, strain sec22, active compounds read low",0.999
same,normalized growth,"locus YLR320W, strain mms22, active compounds read low",0.941
same,normalized growth,"locus YLR342W, strain FKS1, active compounds read low",0.994
same,normalized growth,"locus YLR357W, strain rsc2, active compounds read low",1.01
same,normalized growth,"locus YLR370C, strain arc18, active compounds read low",0.996
same,normalized growth,"locus YLR371W, strain rom2, active compounds read low",1.02
same,normalized growth,"locus YLR384C, strain iki3, active compounds read low",0.986
same,normalized growth,"locus YLR418C, strain cdc73, active compounds read low",1.04
same,normalized growth,"locus YML016C, strain PPZ1, active compounds read low",1.01
same,normalized growth,"locus YML032C, strain rad52, active compounds read low",1
same,normalized growth,"locus YML120C, strain ndi1, active compounds read low",0.972
same,normalized growth,"locus YML124C, strain tub3, active compounds read low",0.999
same,normalized growth,"locus YMR058W, strain fet3, active compounds read low",0.975
same,normalized growth,"locus YMR078C, strain ctf18, active compounds read low",1.02
same,normalized growth,"locus YMR125W, strain sto1, active compounds read low",1.04
same,normalized growth,"locus YMR129W, active compounds read low",1
same,normalized growth,"locus YMR205C, strain PFK2, active compounds read low",0.985
same,normalized growth,"locus YMR223W, strain ubp8, active compounds read low",0.992
same,normalized growth,"locus YMR231W, strain pep5, active compounds read low",0.999
same,normalized growth,"locus YMR307W, strain GAS1, active compounds read low",1.17
same,normalized growth,"locus YNL067W, strain RPL9B, active compounds read low",0.986
same,normalized growth,"locus YNL071W, strain lat1, active compounds read low",0.912 (active)
same,normalized growth,"locus YNL128W, strain TEP1, active compounds read low",1.02
same,normalized growth,"locus YNL153C, strain GIM3, active compounds read low",1
same,normalized growth,"locus YNL183C, strain NPR1, active compounds read low",0.949
same,normalized growth,"locus YNL209W, strain ssb2, active compounds read low",0.977
same,normalized growth,"locus YNL233W, strain BNI4, active compounds read low",1.03
same,normalized growth,"locus YNL248C, strain rpa49, active compounds read low",0.989
same,normalized growth,"locus YNL250W, strain rad50, active compounds read low",1.05
same,normalized growth,"locus YNL271C, strain bni1, active compounds read low",1.01
same,normalized growth,"locus YNL298W, strain CLA4, active compounds read low",1.02
same,normalized growth,"locus YNL307C, strain MCK1, active compounds read low",1
same,normalized growth,"locus YNL322C, strain KRE1 (second series), active compounds read low",0.998
same,normalized growth,"locus YNR049C, strain mso1, active compounds read low",1
same,normalized growth,"locus YNR052C, strain pop2, active compounds read low",1.01
same,normalized growth,"locus YOL012C, strain htz1",1.05
same,normalized growth,"locus YOL147C, strain pex11, active compounds read low",1.01
same,normalized growth,"locus YOR001W, strain rrp6, active compounds read low",0.946
same,normalized growth,"locus YOR061W, strain CKA2, active compounds read low",1.02
same,normalized growth,"locus YOR069W, strain VPS5, active compounds read low",1
same,normalized growth,"locus YOR070C, strain gyp1, active compounds read low",0.988
same,normalized growth,"locus YOR080W, strain dia2, active compounds read low",0.987
same,normalized growth,"locus YOR083W, strain WHI5, active compounds read low",0.942
same,normalized growth,"locus YOR106W, strain vam3, active compounds read low",0.966
same,normalized growth,"locus YOR136W, strain idh2, active compounds read low",1.02
same,normalized growth,"locus YOR144C, strain elg1, active compounds read low",1.01
same,normalized growth,"locus YOR184W, strain ser1, active compounds read low",1.02
same,normalized growth,"locus YOR231W, strain MKK1, active compounds read low",0.997
same,normalized growth,"locus YOR265W, strain rbl2, active compounds read low",0.989
same,normalized growth,"locus YOR270C, strain vph1, active compounds read low",0.839
same,normalized growth,"locus YOR290C, strain snf2, active compounds read low",0.958
same,normalized growth,"locus YOR316C, strain cot1, active compounds read low",1.03
same,normalized growth,"locus YPL051W, strain arl3, active compounds read low",0.972
same,normalized growth,"locus YPL078C, strain atp4, active compounds read low",0.951
same,normalized growth,"locus YPL106C, strain sse1, active compounds read low",0.961
same,normalized growth,"locus YPL240C, strain hsp82, active compounds read low",0.989
same,normalized growth,"locus YPL241C, strain CIN2, active compounds read low",1.01
same,normalized growth,"locus YPL256C, strain CLN2, active compounds read low",1.03
same,normalized growth,"locus YPR119W, strain clb2, active compounds read low",1.01
same,normalized growth,"locus YPR141C, strain kar3, active compounds read low",1.01
same,normalized growth,"locus YPR163C, strain tif3, active compounds read low",0.992
same,normalized growth,"locus YPR167C, strain met16, active compounds read low",1.02
same,normalized growth,"strain wtn01, active compounds read low",0.999
